Test results as given in the antibiotic and cytotoxicity screens of Wong et al. (2023).
The campaign covered roughly 39,000 compounds. About 3,300 (8.5%) were called active. This is one part of a sample in which actives are shown more often than they occur.

tested on: HepG2; experiment: cytotoxicity call (relative viability < 0.9); conditions: 10 µM

Row | SMILES | cytotoxicity call
1 | CCN(CC)CCOC(=O)C(c1ccccc1)c1ccccc1.Cl | inactive
2 | S=C(Nc1ccccc1)Nc1ccc2c(c1)oc1ccccc12 | inactive
3 | C[C@@H]1CCCCO[C@@H](CN(C)C(=O)c2ccccc2)[C@H](C)CN([C@@H](C)CO)C(=O)c2cc(NC(=O)c3ccccc3)ccc2O1 | inactive
4 | C[C@@H]1CN([C@H](C)CO)S(=O)(=O)c2ccc(C#CC3CC3)cc2O[C@H]1CN(C)Cc1ccc(F)cc1 | active
5 | CN1C(=O)c2cc(NC(=O)C3CCOCC3)ccc2OC[C@H]2O[C@H](CC(=O)NCCc3ccncc3)CC[C@@H]21 | inactive
6 | C[C@@H]1CN([C@@H](C)CO)C(=O)c2cc(NC(=O)C3CCCCC3)ccc2O[C@@H](C)CCCCO[C@@H]1CN(C)S(=O)(=O)c1ccc(Cl)cc1 | inactive
7 | c1ccc2c(CSc3nc4ccccc4s3)cccc2c1 | inactive
8 | COCCOC(=O)N1C(=O)[C@@]2(c3cc(C#CC4(O)CCCCCC4)ccc31)[C@H](C(=O)N1CCN(c3ncccn3)CC1)[C@H]1C(=O)O[C@H](c3ccccc3)[C@H](c3ccccc3)N1[C@@H]2c1ccc(OCCO)cc1 | inactive
9 | CNC[C@@H]1OCCCC[C@@H](C)Oc2ccc(NC(=O)CCCN(C)C)cc2C(=O)N([C@H](C)CO)C[C@H]1C | inactive
10 | C[C@@H]1CCCCO[C@H](CN(C)Cc2ccccc2)[C@@H](C)CN([C@H](C)CO)C(=O)c2cc(NS(=O)(=O)c3ccc(Cl)cc3)ccc2O1 | inactive
11 | C[C@H]1CN([C@@H](C)CO)C(=O)c2cc(NC(=O)C3CCCCC3)ccc2O[C@@H]1CN(C)Cc1ccc(C(F)(F)F)cc1 | inactive
12 | CC(CN)(Cc1ccccc1Cl)C(=O)O (stereo not given) | inactive
13 | C[C@H](CO)N1C[C@H](C)[C@@H](CN(C)C(=O)Nc2ccc(C(F)(F)F)cc2)Oc2c(NC(=O)c3ccc(-c4nccs4)cc3)cccc2C1=O | inactive
14 | C[C@H](CO)N1C[C@H](C)[C@@H](CN(C)Cc2ccc(C(=O)O)cc2)Oc2ccc(NC(=O)c3ccncc3)cc2CC1=O | inactive
15 | O=c1[nH]c(=O)n([C@H]2C[C@H](O)[C@@H](CO)O2)cc1C(F)(F)F | active
16 | C[C@H]1CN([C@@H](C)CO)C(=O)c2cc(NC(=O)Nc3ccccc3)ccc2O[C@@H]1CN(C)C(=O)Nc1cccc2ccccc12 | inactive
17 | CC(C)NC(=O)N(C)C[C@@H]1OCCCC[C@H](C)Oc2ccc(NS(C)(=O)=O)cc2C(=O)N([C@@H](C)CO)C[C@@H]1C | inactive
18 | C[C@@H]1CN([C@@H](C)CO)C(=O)c2cccc(NS(=O)(=O)c3cccs3)c2O[C@H]1CN(C)Cc1ccc(-c2ccccc2)cc1 | inactive
